For some of these results: Entries with a potency or affinity are not part of this list. Activity calls are given as the source filed them.
Assays:
[1] = qHTS profiling of the MIPE4 collection as inhibitors of Plasmodium falciparum (3D7) proliferation (AID 743344);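 further: scaled between DMSO vehicle wells and 0.29 µM artemisinin as full inhibition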; conditions: P. falciparum 3D7 in erythrocytes, SYBR Green DNA fluorescence, 72 h; at 28.5 µM unless noted
In short: (§1)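 Erythrocytes infected with P. falciparum (0.3% parasitemia, 2.5% hematocrit) incubated with compounds 72 h at 37 C, 5% CO2. Lysis with saponin/Triton buffer containing SYBR Green I, overnight at room temperature in the dark; DNA fluorescence (485/535 nm) normalised to 0.29 uM artemisinin and DMSO.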

[2] = qHTS profiling of the MIPE4 collection as inhibitors of Plasmodium falciparum (DD2) proliferation (Rep 2) (AID 743346); conditions: P. falciparum Dd2 in erythrocytes, SYBR Green DNA, 72 h; at 28.5 µM unless noted
In short: as §1

[3] = qHTS profiling of the MIPE4 collection as inhibitors of Plasmodium falciparum (HB3) proliferation (AID 743347);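 further: plate controls were DMSO vehicle wells for no effect and artemisinin wells for full effect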; conditions: P. falciparum HB3 in erythrocytes, SYBR Green DNA, 72 h; at 28.5 µM unless noted
In short: as §1

[4] = Ebola virus entry assay, green fluorescence channel
[5] = Ebola virus entry assay, blue channel fluorescence
[6] = Ebola virus entry assay, green fluorescence channel; remark: listed apart in the source
[7] = Ebola virus entry assay, ratio channel readout
[8] = Ebola virus entry assay, blue channel fluorescence; remark: listed apart in the source
[9] = Ebola virus entry assay, ratio channel
[10] = Ebola virus entry assay, green channel fluorescence
[11] = Ebola virus entry assay, blue channel fluorescence; remark: listed apart in the source
[12] = Ebola virus entry assay, reporter ratio channel; AC50: Channel type: primary unless noted; outcome: Channel type: primary unless noted
[13] = Ebola virus entry assay, blue channel (ratio component)
[14] = qHTS profiling of the MIPE4 collection as inhibitors of Plasmodium falciparum (DD2) proliferation (AID 743345); conditions: P. falciparum Dd2 in erythrocytes, SYBR Green DNA, 72 h; at 28.5 µM unless noted
In short: as §1
Wherever efficacy is given: 0% is about no effect.

OC(Cn1cncn1)(Cn1cncn1)c1ccc(F)cc1F
parasite growth, % of DMSO control [1]: 95.6% | parasite growth, % of control (lower = inhibition) [2]: 88.1% | growth, % of control [3]: 103% | efficacy [4]: -11.5% (inactive) | outcome [5]: inactive | outcome [6]: inactive | outcome [7]: inactive | outcome [8]: inactive | outcome [9]: inactive | outcome [10]: inactive | outcome [11]: inactive | outcome [12]: inactive | outcome [13]: inactive

Clc1ccc(C(c2ccccc2Cl)C(Cl)Cl)cc1 (stereo not given)
efficacy [4]: -31.8% (inactive) | outcome [5]: inactive | outcome [6]: inactive | outcome [7]: inactive | AC50 [8]: 31.6 µM (active) | AC50 [9]: 22.4 µM (active) | outcome [10]: inactive | AC50 [12]: 22.4 µM (active)

CCN(CCO)CCCC(C)Nc1ccnc2cc(Cl)ccc12 (stereo not given)
efficacy [4]: 21.3% (inactive) | outcome [5]: inactive | outcome [6]: inactive | outcome [7]: inactive | AC50 [8]: 1.12 µM (active) | AC50 [9]: 1.41 µM (active) | outcome [10]: inactive | AC50 [12]: 1.41 µM (active)

CCC(C)n1ncn(-c2ccc(N3CCN(c4ccc(OC[C@H]5CO[C@](Cn6cncn6)(c6ccc(Cl)cc6Cl)O5)cc4)CC3)cc2)c1=O (stereo not given in full)
efficacy [4]: 13.1% (inactive) | AC50 [5]: 5.01 µM (active) | outcome [6]: inactive | AC50 [7]: 2 µM (active) | outcome [8]: inactive | outcome [9]: inactive | outcome [10]: inactive | outcome [12]: inactive | outcome [13]: inactive

C=C(CC)C(=O)c1ccc(OCC(=O)O)c(Cl)c1Cl
efficacy [4]: 39.8% (inactive) | outcome [5]: inactive | outcome [6]: inactive | outcome [7]: inactive | AC50 [8]: 14.1 µM (active) | AC50 [9]: 15.8 µM (active) | outcome [10]: inactive | AC50 [12]: 15.8 µM (active)

Nc1cccc2c1CN(C1CCC(=O)NC1=O)C2=O (stereo not given)
efficacy [4]: 15.2% (inactive) | outcome [5]: inactive | outcome [6]: inactive | outcome [7]: inactive | outcome [8]: inactive | outcome [9]: inactive | outcome [10]: inactive | outcome [12]: inactive | outcome [13]: inactive

O=NN(CCCl)C(=O)NC1CCCCC1
parasite growth, % of DMSO control [1]: 91.7% | parasite growth remaining, % of DMSO control (lower = more inhibition) [14]: 101% | parasite growth, % of control (lower = inhibition) [2]: 72.9% | growth, % of control [3]: 74.9% | efficacy [4]: -12.9% (inactive) | outcome [5]: inactive | outcome [6]: inactive | outcome [7]: inactive | outcome [8]: inactive | outcome [9]: inactive | outcome [10]: inactive | outcome [11]: inactive | outcome [12]: inactive | outcome [13]: inactive

COc1c(C)c2c(c(O)c1C/C=C(\C)CCC(=O)OCCN1CCOCC1)C(=O)OC2
efficacy [4]: -9.5% (inactive) | outcome [5]: inactive | outcome [6]: inactive | outcome [7]: inactive | outcome [8]: inactive | outcome [9]: inactive | outcome [10]: inactive | outcome [12]: inactive | outcome [13]: inactive

CC(C)NCC(O)c1ccc(O)c(O)c1 (stereo not given)
efficacy [4]: -9.56% (inactive) | outcome [5]: inactive | outcome [6]: inactive | outcome [7]: inactive | outcome [8]: inactive | outcome [9]: inactive | outcome [10]: inactive | outcome [11]: inactive | outcome [12]: inactive | outcome [13]: inactive

CNC1(C)C2CCC(C2)C1(C)C (stereo not given)
efficacy [4]: 20.8% (inactive) | outcome [5]: inactive | outcome [6]: inactive | outcome [7]: inactive | AC50 [8]: 39.8 µM (active) | outcome [9]: inactive | outcome [10]: inactive | AC50 [12]: 35.5 µM (active)

CN1CCC[C@@H]1Cc1c[nH]c2ccc(CCS(=O)(=O)c3ccccc3)cc12
efficacy [4]: 20.7% (inactive) | outcome [5]: inactive | outcome [6]: inactive | outcome [7]: inactive | AC50 [8]: 25.1 µM (active) | AC50 [9]: 25.1 µM (active) | outcome [10]: inactive | AC50 [12]: 25.1 µM (active)

Cc1ccc(S(=O)(=O)NC(=O)NN2CC3CCCC3C2)cc1 (stereo not given)
efficacy [4]: -32.1% (inactive) | outcome [5]: inactive | outcome [6]: inactive | outcome [7]: inactive | outcome [8]: inactive | outcome [9]: inactive | outcome [10]: inactive | outcome [12]: inactive | outcome [13]: inactive

NS(=O)(=O)c1cc2c(cc1C(F)(F)F)NCNS2(=O)=O
efficacy [4]: -34.5% (inactive) | outcome [5]: inactive | outcome [6]: inactive | outcome [7]: inactive | outcome [8]: inactive | outcome [9]: inactive | outcome [10]: inactive | outcome [11]: inactive | outcome [12]: inactive | outcome [13]: inactive

Cc1ccc(-c2cc(C(F)(F)F)nn2-c2ccc(S(N)(=O)=O)cc2)cc1
efficacy [4]: 26.9% (inactive) | outcome [5]: inactive | outcome [6]: inactive | outcome [7]: inactive | AC50 [8]: 39.8 µM (active) | outcome [9]: inactive | AC50 [12]: 39.8 µM (active)

CC(=O)Oc1cc2c(s1)CCN(C(C(=O)C1CC1)c1ccccc1F)C2 (stereo not given)
efficacy [4]: 43.8% (inactive) | outcome [5]: inactive | outcome [6]: inactive | outcome [7]: inactive | outcome [8]: inactive | outcome [9]: inactive | outcome [11]: inactive | outcome [12]: inactive | outcome [13]: inactive

NC[C@H](O)c1ccc(O)c(O)c1
efficacy [4]: 112% (inactive) | outcome [5]: inactive | outcome [6]: inactive | outcome [7]: inactive | AC50 [8]: 12.6 µM (active) | AC50 [9]: 7.94 µM (active) | outcome [11]: inactive | AC50 [12]: 7.94 µM (active)

Cc1cn([C@H]2C[C@H](N=[N+]=[N-])[C@@H](CO)O2)c(=O)[nH]c1=O
efficacy [4]: 17% (inactive) | outcome [5]: inactive | outcome [6]: inactive | outcome [7]: inactive | outcome [8]: inactive | outcome [9]: inactive | outcome [10]: inactive | outcome [12]: inactive | outcome [13]: inactive

CC(C)(C)NC(=O)[C@H]1CC[C@H]2[C@@H]3CC[C@H]4NC(=O)C=C[C@]4(C)[C@H]3CC[C@]12C
efficacy [4]: 71.8% (inactive) | outcome [5]: inactive | outcome [6]: inactive | outcome [7]: inactive | outcome [8]: inactive | outcome [9]: inactive | outcome [11]: inactive | outcome [12]: inactive | outcome [13]: inactive

CN(Cc1cnc2nc(N)nc(N)c2n1)c1ccc(C(=O)N[C@@H](CCC(=O)O)C(=O)O)cc1
efficacy [4]: 38.5% (inactive) | outcome [5]: inactive | outcome [6]: inactive | outcome [7]: inactive | outcome [8]: inactive | outcome [9]: inactive | outcome [11]: inactive | outcome [12]: inactive

C[C@H]1c2cccc(O)c2C(O)=C2C(=O)[C@]3(O)C(O)=C(C(N)=O)C(=O)[C@@H](N(C)C)[C@@H]3[C@@H](O)[C@@H]21
efficacy [4]: 76.6% (inactive) | outcome [5]: inactive | outcome [6]: inactive | outcome [7]: inactive | AC50 [8]: 25.1 µM (active) | AC50 [9]: 20 µM (active) | outcome [11]: inactive | AC50 [12]: 20 µM (active)

CN(C)c1ccc(O)c2c1C[C@H]1C[C@H]3[C@H](N(C)C)C(=O)C(C(N)=O)=C(O)[C@@]3(O)C(=O)C1=C2O
efficacy [4]: 116% (inactive) | outcome [5]: inactive | outcome [6]: inactive | outcome [7]: inactive | outcome [8]: inactive | outcome [9]: inactive | outcome [11]: inactive | outcome [12]: inactive | outcome [13]: inactive

Source: PubChem BioAssay (NCATS)
